# Screening data (PubChem BioAssay)
# mHTT-CaM PPI inh = disrupts binding of mutant huntingtin to calmodulin; P42858; AlphaScreen His-mHTT/GST-CaM binding, luminescence; inhibition, % at 15 µM; actives 3.6% (n = 190,000);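 also: 0% = both proteins with DMSO and 100% = one protein alone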
# Target sequence (P42858 whole entry, looked up, stated change not applied): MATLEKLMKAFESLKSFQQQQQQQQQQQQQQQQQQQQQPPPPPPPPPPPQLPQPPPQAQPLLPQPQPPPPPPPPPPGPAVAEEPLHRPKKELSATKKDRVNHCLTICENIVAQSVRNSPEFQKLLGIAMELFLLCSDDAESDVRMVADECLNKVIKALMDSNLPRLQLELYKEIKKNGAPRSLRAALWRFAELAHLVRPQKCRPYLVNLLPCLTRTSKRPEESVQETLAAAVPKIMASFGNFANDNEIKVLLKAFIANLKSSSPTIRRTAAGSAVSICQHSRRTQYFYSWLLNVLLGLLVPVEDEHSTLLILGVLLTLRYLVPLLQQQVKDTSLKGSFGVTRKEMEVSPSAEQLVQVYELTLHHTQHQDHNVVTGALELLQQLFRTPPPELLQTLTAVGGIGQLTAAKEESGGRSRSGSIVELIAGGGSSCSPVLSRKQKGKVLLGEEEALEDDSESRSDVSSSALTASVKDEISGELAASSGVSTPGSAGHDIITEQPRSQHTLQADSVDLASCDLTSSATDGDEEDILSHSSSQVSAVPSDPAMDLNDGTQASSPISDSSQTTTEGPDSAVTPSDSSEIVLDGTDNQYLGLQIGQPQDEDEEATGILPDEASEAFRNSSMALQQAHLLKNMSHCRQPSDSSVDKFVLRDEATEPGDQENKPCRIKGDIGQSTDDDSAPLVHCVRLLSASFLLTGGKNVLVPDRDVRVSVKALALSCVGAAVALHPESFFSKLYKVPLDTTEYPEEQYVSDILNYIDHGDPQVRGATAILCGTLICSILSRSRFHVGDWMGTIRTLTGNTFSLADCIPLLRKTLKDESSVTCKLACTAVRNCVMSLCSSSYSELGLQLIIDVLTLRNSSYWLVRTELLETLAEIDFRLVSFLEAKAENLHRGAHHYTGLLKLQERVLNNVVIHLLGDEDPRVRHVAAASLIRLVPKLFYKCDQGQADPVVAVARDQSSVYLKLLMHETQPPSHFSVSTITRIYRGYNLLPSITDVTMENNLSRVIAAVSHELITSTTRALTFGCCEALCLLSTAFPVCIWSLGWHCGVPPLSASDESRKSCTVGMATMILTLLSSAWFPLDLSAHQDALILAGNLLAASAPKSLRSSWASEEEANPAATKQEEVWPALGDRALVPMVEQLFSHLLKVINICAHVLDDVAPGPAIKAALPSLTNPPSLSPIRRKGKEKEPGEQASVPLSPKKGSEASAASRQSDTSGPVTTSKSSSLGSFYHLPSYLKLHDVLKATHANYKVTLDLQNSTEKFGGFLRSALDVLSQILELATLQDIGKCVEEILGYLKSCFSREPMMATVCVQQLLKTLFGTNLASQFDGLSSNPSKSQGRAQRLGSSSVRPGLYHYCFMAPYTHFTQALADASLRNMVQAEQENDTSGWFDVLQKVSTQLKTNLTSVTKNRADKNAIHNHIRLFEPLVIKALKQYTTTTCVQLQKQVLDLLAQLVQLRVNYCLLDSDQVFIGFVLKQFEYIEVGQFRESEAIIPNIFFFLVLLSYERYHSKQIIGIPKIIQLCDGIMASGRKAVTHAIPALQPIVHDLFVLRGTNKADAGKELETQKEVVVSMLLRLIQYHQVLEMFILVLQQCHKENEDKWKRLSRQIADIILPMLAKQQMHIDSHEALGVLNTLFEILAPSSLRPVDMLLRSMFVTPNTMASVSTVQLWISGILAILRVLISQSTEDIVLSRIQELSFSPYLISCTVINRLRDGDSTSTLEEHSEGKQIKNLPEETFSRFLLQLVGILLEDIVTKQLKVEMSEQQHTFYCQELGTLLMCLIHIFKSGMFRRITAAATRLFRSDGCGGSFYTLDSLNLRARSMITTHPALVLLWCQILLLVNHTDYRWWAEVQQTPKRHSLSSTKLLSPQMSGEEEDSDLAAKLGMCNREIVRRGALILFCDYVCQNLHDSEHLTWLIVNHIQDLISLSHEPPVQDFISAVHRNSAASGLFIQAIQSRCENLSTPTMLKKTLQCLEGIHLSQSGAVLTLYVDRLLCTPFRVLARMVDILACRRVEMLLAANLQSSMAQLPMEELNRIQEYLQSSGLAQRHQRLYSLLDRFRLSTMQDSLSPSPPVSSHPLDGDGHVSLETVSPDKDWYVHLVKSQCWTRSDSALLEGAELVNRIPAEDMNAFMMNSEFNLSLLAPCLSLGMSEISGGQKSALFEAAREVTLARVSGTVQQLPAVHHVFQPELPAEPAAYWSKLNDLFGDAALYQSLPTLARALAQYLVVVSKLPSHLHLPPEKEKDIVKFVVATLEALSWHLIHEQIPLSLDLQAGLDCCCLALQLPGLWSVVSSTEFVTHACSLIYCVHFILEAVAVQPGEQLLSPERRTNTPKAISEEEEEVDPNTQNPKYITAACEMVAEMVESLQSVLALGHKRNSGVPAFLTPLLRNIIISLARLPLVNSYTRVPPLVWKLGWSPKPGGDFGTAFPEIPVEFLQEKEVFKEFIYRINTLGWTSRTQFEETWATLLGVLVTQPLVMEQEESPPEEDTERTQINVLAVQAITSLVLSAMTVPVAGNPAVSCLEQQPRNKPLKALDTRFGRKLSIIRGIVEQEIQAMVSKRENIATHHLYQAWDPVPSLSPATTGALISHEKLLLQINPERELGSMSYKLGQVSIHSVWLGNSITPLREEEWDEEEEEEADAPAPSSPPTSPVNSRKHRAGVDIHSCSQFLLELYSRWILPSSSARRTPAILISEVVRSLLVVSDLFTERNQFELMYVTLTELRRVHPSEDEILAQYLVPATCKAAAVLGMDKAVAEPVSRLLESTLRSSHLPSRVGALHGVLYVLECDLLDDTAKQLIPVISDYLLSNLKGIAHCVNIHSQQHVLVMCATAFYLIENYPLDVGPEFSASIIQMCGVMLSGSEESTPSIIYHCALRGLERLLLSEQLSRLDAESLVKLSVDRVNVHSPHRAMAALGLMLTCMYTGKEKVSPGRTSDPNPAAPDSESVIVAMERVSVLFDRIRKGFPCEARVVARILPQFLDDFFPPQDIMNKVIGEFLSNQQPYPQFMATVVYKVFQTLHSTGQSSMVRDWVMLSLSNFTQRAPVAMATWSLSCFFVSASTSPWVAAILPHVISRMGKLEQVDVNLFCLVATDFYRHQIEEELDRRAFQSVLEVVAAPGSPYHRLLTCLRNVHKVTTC
# Pf apPOL block = Pf-apPOL DNA polymerase inhibition; Recombinant Pf-apPOL, molecular beacon fluorescence, 1.5 h; inhibition, % at 10 µM; actives 0.25% (n = 210,000); AID 1794808
# Numbers without * were called inactive; . = no result shown; ! = not active in a repeat. An excerpt weighted towards active compounds, which were near 3.5% of everything screened. Rule as the data show it: active = inhibition above about 50%; inactive = the rest.
SMILES,mHTT-CaM PPI inh,Pf apPOL block
COc1ccc(Cl)cc1C(=O)Nc1ccc(-c2nc3ccccc3[nH]2)cc1,90.0*,3.7
Cc1ccc(C(=O)N2CCN(c3cccc(F)c3)C(=O)C2C)cc1 (stereo unspecified),-3.8,-2.4
Cc1ccccc1CNC(=O)C1(C)CCCN(C(=O)c2ccccc2F)C1 (stereo unspecified),-7.8,-2.6
O=C1CSC(=O)N1CC(O)Cn1c2ccc(Br)cc2c2cc(Br)ccc21 (stereo unspecified),27.2,.
COc1ccc(NS(=O)(=O)c2cccc(C(=O)Nc3ccc(C)cc3)c2)cc1,4.5,95.2*
O=C(c1cc2ccccc2oc1=O)N1CCSC1c1ccccc1 (stereo unspecified),5.0,33.8
O=C(C1CCCO1)N1CCC(OCc2nc(-c3cccnc3)no2)CC1 (stereo unspecified),3.3,-7.3
NC(=O)c1c(Nc2ccc3c(c2)OCO3)sc(C(=O)c2ccc(Cl)cc2)c1N,56.0*,-4.5
Cc1ccc(-c2nnc(N3CCC(C(=O)NCCC4=CCCCC4)CC3)o2)cc1,13.2,-7.2
CN1CCN(Cc2cc([N+](=O)[O-])c(O)c3ncccc23)CC1,100.0*,2.7
COc1cccc(CNC(=O)C2(C)CCCN(C(=O)NCCC(C)C)C2)c1 (stereo unspecified),-2.6,3.4
Nc1ccc(-c2c3ccccc3nc3cc(N)ccc23)cc1,100.3*,-0.6
Cc1ccc(C2Oc3ccccc3C3=C2C(c2ccc(F)cc2)n2ncnc2N3)cc1 (stereo unspecified),3.0,2.0
N#Cc1c(SCC(N)=O)nc2c(c1-c1cccs1)CC/C2=C\c1cccs1,11.0,2.4
O=C1Nc2ccccc2S/C1=C\C(=O)N1CCN(c2ccc(F)cc2)CC1,26.0,-24.0
O=C1Nc2ccccc2C1=Nc1ccc(Nc2ccccc2)cc1,100.0*,1.6
CC(C)C(=O)NC(c1ccc(N(C)C)cc1)c1ccc2cccnc2c1O (stereo unspecified),100.0*,-0.7
CC(C)CNC(=O)c1cncc(-c2ccc(F)cc2F)c1,1.2,36.8
CNC(=O)c1cc(C)nc2ccc(F)cc12,14.1,-2.2
CC(C)(C)C1CCc2c(sc3c2C(=O)NC(c2ccc(O)cc2O)N3)C1 (stereo unspecified),32.0,-12.6
CC1(C)CC(=O)C2=C(C1)OC1=C(C(=O)CC(C)(C)C1)C2c1ccc([N+](=O)[O-])s1,.,0.6
COc1ccc(NC(=O)C(c2cc3c(cc2[N+](=O)[O-])OCO3)N(C)Cc2ccccc2)cc1 (stereo unspecified),61.0*,-6.9
CCCC(=O)NC(c1ccc(C(C)C)cc1)c1cc([N+](=O)[O-])c2cccnc2c1O (stereo unspecified),51.4*,-1.9
C=CCn1c2ccccc2c2cc([N+](=O)[O-])ccc21,3.1,0.6
Brc1ccc2ncnc(N3CCCC3)c2c1,-1.8,-2.5
SMILES,mHTT-CaM PPI inh,Pf apPOL block
C=C1CCN([C@@H](CC(C)C)C(=O)O)S(=O)(=O)c2ccccc21,3.7,2.1
COc1cccc(Nc2nc(-c3cc(C)ccc3C)cs2)c1,62.6*,-2.0
O=C(NCCn1nc(-c2ccncc2)ccc1=O)c1ccc(C(F)(F)F)cc1,-12.9,-7.6
CC(C)(C)C1CCc2c(sc3c2C(=O)NC(c2ccc(O)c([N+](=O)[O-])c2)N3)C1 (stereo unspecified),59.0*,-4.9
COc1ccc(/C=C2/N=C(c3ccc(-c4ccccc4)cc3)OC2=O)c(OC)c1,2.0,-4.1
CCC(C)NC(=O)c1cnn2c(C)c(Cc3ccc(Cl)cc3)c(C)nc12 (stereo unspecified),26.0,4.9
Clc1ccccc1-c1nc(COc2ccc3c(c2)OCO3)no1,5.4,0.5
CN(CC(=O)N1CCN(Cc2ccccc2)CC1)S(=O)(=O)c1ccc(Cl)cc1,7.4,96.6*
CN1CCN(c2cc(-c3nc(-c4cccc(F)c4)no3)c3ccccc3n2)CC1,-19.5,-1.5
N#CC1=C(N)N(c2ccccc2C(F)(F)F)C2=C(C(=O)CCC2)C1c1ccc2c(c1)OCO2 (stereo unspecified),14.0,6.3
CC(C)C(=O)N(C)CC(=O)N1N=C(c2ccccc2F)CC1c1ccc(F)cc1 (stereo unspecified),14.3,-1.8
N#CC1=C(N)OC2=C(C(=O)CCC2)C1c1cc([N+](=O)[O-])cs1 (stereo unspecified),1.0,-9.1
COc1cc(-c2nnc(SCC(=O)c3cccs3)n2C)cc(OC)c1OC,.,-7.9
COc1ccc(CC(=O)N2CC3CC2CC3NS(=O)(=O)c2ccccc2)c(Cl)c1 (stereo unspecified),9.1,0.6
O=c1[nH]c(/C=C/c2ccc(Cl)cc2)nc2ccccc12,-0.8,-2.1
Cc1nc2c(C(=O)NCc3ccccc3)cnn2c(C)c1Cc1ccc(F)cc1Cl,22.0,-8.4
COc1cc(OC)c2c(-c3ccccc3)cc(=O)oc2c1C(CCN1CCCCC1)c1ccc(N(C)C)cc1 (stereo unspecified),100.4*,-8.9
c1ccc(-c2csc(NCc3ccco3)n2)nc1,98.6*,-17.6
O=C(CCCn1c(=O)c2sccc2n(Cc2ccc(F)cc2Cl)c1=O)NCc1ccco1,-1.0,0.0
Cc1ccc(C)c(-c2csc(Nc3ccc(Cl)cc3)n2)c1,66.6*,-5.4
CCC(=O)NC(c1ccc(OC)cc1)c1ccc2cccnc2c1O (stereo unspecified),100.0*,3.8
CC1CCN(S(=O)(=O)c2ccc(NC(=O)c3cccc(F)c3)cc2)CC1,-4.4,-0.9
COc1ccc(Cc2nc(-c3cccc(-c4ccn[nH]4)c3)no2)cc1Cl,26.1,-0.6
CCN(CC)C(=O)CSc1nc2n[nH]c(C)c2c(=N)n1-c1ccc(Cl)c(C)c1,17.0,-2.6
CCCC(=O)NC(C)c1nc2ccccc2n1Cc1ccccc1F (stereo unspecified),4.0,-1.1
SMILES,mHTT-CaM PPI inh,Pf apPOL block
COc1ccc2cc(C3CC(c4ccc(OC)c(OC)c4)=NN3C(C)=O)c(Cl)nc2c1 (stereo unspecified),3.0,-8.1
c1cc(-c2noc(-c3cccc4[nH]ccc34)n2)cc(-c2ccn[nH]2)c1,62.3*,4.3
COc1ccc(C2=NC3(CCCCC3)N(CC(=O)Nc3ccc(Cl)cc3)C2=O)cc1,-6.4,-8.8
COC(=O)c1cccc(C(=O)N2CCc3ccccc32)n1,-2.5,-5.5
Cn1nc(C(=O)NCc2ccc3c(c2)OCO3)c2c1CCN(C(=O)Cc1cccs1)C2,54.0*,-5.1
Cc1cc2c(C(C)C)c(O)c(O)c(C=O)c2c(O)c1-c1c(C)cc2c(C(C)C)c(O)c(O)c(C=O)c2c1O,.,87.8*!
CCn1ccc(C(=O)N2CCCC3(C2)Nc2cccnc2NC3=NCc2ccccc2)n1 (stereo unspecified),1.2,-2.6
COc1ccc(NC(=O)c2ccc(-c3cccc(Cl)c3)o2)cc1OC,26.9,-5.4
COc1ccc(/C=C2\C=C(c3cc(OC)ccc3OC)OC2=O)c(OC)c1,38.0,3.3
Cc1cccc(-n2nc3c(c2NC(=O)CC2CCCCC2)CS(=O)C3)c1C (stereo unspecified),5.0,-1.9
O=c1/c(=C/c2ccc([N+](=O)[O-])cc2)sc2n1CN(c1ccc(Cl)cc1)CN=2,33.0,3.3
Clc1ccc(C=Nc2c(-c3ccco3)nc3ccccn23)cc1,55.0*,-1.5
CS(=O)(=O)N(Cc1ccccc1Cl)c1ccc(C(N)=O)cc1,-5.0,-4.1
